Broadly, the inhibition is the drop in the measured response relative to a control, in per cent.

Hit rate of the full screen: of about 6,200 compounds, about 2,900 (47%) were called active. Rule as the data show it: active = inhibition above about 50%; inactive = the rest. So high a share suggests a set chosen from earlier hits. This is one part of the list.

The results in this text go back to PubChem BioAssay AID1259343 (VanderVen Lab, College of Veterinary Medicine, Cornell …, 2017).

This test can be described thus: Mycobacterium tuberculosis growth inhibition, primary screen (AID 1259343). The conditions noted are these: inhibition: at 10 µM, stronger effect = higher value; outcome: 10 uM.
For the compound `COc1ccc(CC2CN(C/C=C/c3ccccc3)CCO2)cc1` (configuration not stated), the inhibition was 41.6% (inactive).

In the case of `CC(C)c1ccc(-c2nnn(CC(=O)NC(C)(C)C)n2)cc1`, the inhibition is 4.54% (inactive).

For the compound `Cc1ccc(C(O)c2ncc(-c3cccc(F)c3)[nH]2)cc1` (configuration not stated), the inhibition was 11.8% (inactive).

Turning to `O=C(Nc1ccc(-c2cscn2)cc1)C1CCCN(C(=O)Cc2ccccc2F)C1` (configuration not stated), the inhibition was 33.2% (inactive).

With `Cc1ccc(COc2ccc3c(C4CC4)noc3n2)cc1F`, the inhibition was 94.2% (active).

As to `Cc1ccc2oc(-c3ccc(C)c(N)c3)nc2c1`, the inhibition is 37.6% (inactive).

With `Brc1ccc(NN=C(N=Nc2nn[nH]n2)c2ccccc2)cc1`, the inhibition is 29.1% (inactive).

As to `O=c1c2c3c(sc2[nH]c(=S)n1CC1CCCO1)CCCC3` (configuration not stated), the inhibition is 68.2% (active).

For the compound `COc1cccc2c1CCCC2CCCN1CCN(C2CCCCC2)CC1` (configuration not stated), the inhibition was 98.3% (active).

`Cc1c(C(=O)N2CCC(C(N)=O)CC2)nnn1-c1nc(-c2ccccc2)cs1`: the inhibition was 20.4% (inactive).

In the case of `O=C(NCc1ccc(Cl)s1)c1ccc(Br)o1`, the inhibition is -14.3% (inactive).

Take `N#Cc1nc(NC(=O)c2ccc(N3CCCC3)c(F)c2)[nH]c1C#N`: the inhibition was 70.6% (active).

Take `O=C(Nc1ccc(Oc2ccccc2)nc1)C1CCN(C(=O)c2ccco2)CC1`: the inhibition was 90.5% (active).

On to `Nc1ccn(-c2ccc(Cl)c(Cl)c2)n1`, for which the inhibition was 96.1% (active).

On to `O=C(NN=Cc1ccco1)c1cc(-c2ccc(Cl)cc2)n[nH]1`, for which the inhibition is 43.3% (inactive).

Consider `CN(C1CCCCC1)S(=O)(=O)N1CCCC(c2nc(-c3cccc(F)c3)no2)C1` (configuration not stated), for which the inhibition was 33.1% (inactive).

Turning to `COc1ccc(O)c(C=Nn2c(C)csc2=NC(C)C)c1`, the inhibition was 34% (inactive).

Consider `CCc1cc(C(=O)O)c(NC(=O)c2ccccc2C)s1`, for which the inhibition was 18.1% (inactive).

In the case of `COC(=O)c1ccc(CN(Cc2cccc(OC)c2OC)C2CC2)o1`, the inhibition was 83.8% (active).

`CCCCc1nnc(NC(=O)N2CCc3ccccc3C2)s1`: the inhibition is 33.5% (inactive).

With `CCCCS(=O)(=O)N(C)Cc1ccc(-c2ccc(Br)cc2)o1`, the inhibition was 83.2% (active).

Take `Cc1nnc2sc(COc3ccc(Cl)cc3Cl)nn2c1=O`: the inhibition is 78.4% (active).

For `CCOC(=O)C(C)Sc1ncnc2c1nnn2Cc1ccc(Cl)cc1` (configuration not stated), the inhibition is 50.4% (active).

On to `Nc1ncc(Cc2ccc(F)cc2)s1`, for which the inhibition is 93% (active).

In the case of `Fc1ccc(Oc2cc(Cl)ncn2)cc1`, the inhibition is 73.1% (active).

Take `CCN1c2ccccc2N(C)[C@]1(C)c1ccccc1`: the inhibition was 68.3% (active).

In the case of `COCCN=c1scc(-c2ccco2)n1N=Cc1cc(Br)c(O)c(OC)c1`, the inhibition is 15.7% (inactive).
